Out of some 23,000 compounds screened, about 30 (0.1%) showed an effect of 50% or more. Only a selection was taken, and strong results are over-represented in it overall. Potency and affinity values are given separately.

The subject of the experiment is Pseudomonas aeruginosa. The following applies: Concentration 32 ug.mL-1; ASSAY_TEST Inhibition of Bacterial Growth; detection method Absorption (OD600); MEDIA CAMHB; plate type 384well; NBS; CORNING #3640; time 18 hr.
With `CCc1ccc(Nc2nc(N)c(-c3nc4ccccc4c(=O)n3-c3ccccc3)s2)cc1`, the Inhibition is listed as 12.66%.

Turning to `N=C(Nc1ccccc1Cl)c1cscn1`, the Inhibition turned out to be 77.11%.

`N=C(Nc1ccccc1)c1cscn1`: the Inhibition amounted to 1.73%.

One may read the Inhibition as the percentage by which the read-out fell short of the control. Low values mean a response near the control, high ones a response far below the control.

The values above are taken from ChEMBL document CHEMBL4513154, “CO-ADD screening of Jain University (India) compounds”.
